Measured values taken from PubChem BioAssay (NCATS).
Results filed as inconclusive are left out. Entries that show only a call come without a potency. Calls of active or inactive are those of the source. Calls come from the whole dose curve; as a rule, active = well fitted cell-killing curve with a large enough effect; inconclusive = small, poorly fitted or top-dose-only effect, or effect the other way; inactive = flat fitted curve, though single readings scatter.

Test system: PA-1
Assay: Primary qHTS to identify gynecologic anti-cancer compounds using libraries of approved drugs and bioactive compounds (AID 1345084); note: nearly all actives have a fitted effect of over 55% in size
Conditions: Gynecologic cancer cell panel viability, ATPlite luminescence, 48 h; series mostly up to 57.5 µM
How it was run: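 Measured: luminescence after ATPlite addition (15 min, RT). Exposure: 48 h, 37 C, 5% CO2.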
Potency is the fitted concentration of half-maximal effect.

SMILES | Potency | activity change, negative = cytotoxicity
Cc1cc(-c2nc3cc(F)ccc3s2)ccc1NC(=O)[C@@H](N)CCCCN | 10 µM (active) | 
Cc1ccccc1CN1CCn2c1nc1c(c2=O)CN(Cc2ccccc2)CC1 | inactive | 
C=C(C)C(=O)O[C@H]1/C(C=O)=C\CC/C(CO)=C/[C@H]2OC(=O)C(=C)[C@@H]2[C@@H]1OC | inactive | 
C[C@@H]1CC[C@]2(C(=O)O)CC[C@]3(C)C(=CCC4[C@@]5(C)CC[C@H](O)[C@](C)(C(=O)O)C5CC[C@]43C)C2[C@]1(C)O (stereo partly specified) | inactive | 
COc1ccnc(CS(=O)c2nc3cc(OC(F)F)ccc3[nH]2)c1OC (stereo unspecified) | inactive | 
COc1ccc(-c2cnc3c(-c4cccc5ncccc45)cnn3c2)cc1 | inactive | 
CC(C)(C)OC(=O)c1ncn2c1C(C)(C)Nc1ccccc1-2 | inactive | 
CN1CCN(C(=O)CN[C@@H]2C[C@H]2c2ccc(OCc3ccccc3)cc2)CC1 | inactive | 
CC(=O)OC/C(=C/C(=O)O)CC[C@@H]1C(C=O)=CC[C@@H]2C(C)(C)CCC[C@@]12C | inactive | 
O=C(COc1ccc2ccccc2c1Br)Nc1cccnc1 | inactive | 
O=C(Nc1ccc2[nH]c(=O)oc2c1)C(=O)N1CCC(Cc2ccc(F)cc2)CC1 | inactive | 
CC(=O)OC[C@]12[C@H](OC(C)=O)C(=O)[C@@H]3[C@@H](O)[C@@]14O[C@@]3(C)COC(=O)c1cccnc1[C@@H](C)[C@H](C)C(=O)O[C@@H]([C@H](O)[C@@H]2OC(C)=O)[C@]4(C)O | inactive | 
CCOc1ccc(-n2c(C(C)N(Cc3cccnc3)C(=O)Cc3ccc(F)c(C(F)(F)F)c3)nc3ncccc3c2=O)cc1 (stereo unspecified) | inactive | 
C=C1C(=O)OC2/C=C(\CO)CC/C=C(\C=O)C(O)C(OC(=O)C(C)CC)C12 (stereo unspecified) | inactive | 
Cc1ccc(N2CCN(S(=O)(=O)N3CCCCC3)CC2)c(C)c1 | inactive | 
C1=C/COCc2cc(ccc2OCCN2CCCC2)Nc2nccc(n2)-c2cccc(c2)COC/1 | 2.82 µM (active) | 
Cn1ncnc1[C@@H]1c2n[nH]c(=O)c3cc(F)cc(c23)N[C@H]1c1ccc(F)cc1 | inactive | 
O=C(Cc1c(F)cccc1F)Nc1cc(OCc2ccc(Cl)cc2)ccn1 | inactive | 

SMILES | Potency | activity change, negative = cytotoxicity
CCOc1ccc(-n2c([C@@H](C)N(Cc3cccnc3)C(=O)Cc3ccc(OC(F)(F)F)cc3)nc3ncccc3c2=O)cc1 | inactive | 
C=C(C)C1=C[C@@]2(C)C(=CC1=O)CC[C@@H](O)[C@@H]2C | inactive | 
C=C1/C(=C/C=C2\CCC[C@]3(C)[C@@H]([C@H](C)/C=C/[C@H](O)C4CC4)CC[C@@H]23)C[C@@H](O)C[C@@H]1O | inactive | 
CC(C)(C)c1ccc(C(=O)Nc2cc(Cl)c(Br)cc2C(=O)O)cc1 | inactive | 
COc1c(C(O)CC(C)C)ccc2c1C(=O)OCc1cc(C)cc(O)c1O2 (stereo unspecified) | inactive | 
O=C(NCC1(c2nc(-c3ccccc3)cs2)CCOCC1)c1cccc(-c2noc(C(F)(F)F)n2)c1 | inactive | 
C/C=C/C=C/c1cc2c(C=O)c(O)c(CC=C(C)C)cc2o1 | inactive | 
Cc1ccc(N2CCN(CCC3NC(=O)c4ccccc43)CC2)cc1C (stereo unspecified) | inactive | 
CC(C)NC(=O)N1CC[C@H](N=C2Nc3cc(F)ccc3N(CC(F)F)c3ccc(Cl)cc32)C1 |  | -24.1% [at 11.6 µM] (inactive)
COc1ccc(CCO[C@@H]2O[C@H](CO[C@H]3OC[C@](O)(CO)[C@H]3O)[C@@H](OC(=O)/C=C/c3ccc(O)c(O)c3)[C@H](O[C@@H]3O[C@@H](C)[C@H](O)[C@@H](O)[C@H]3O)[C@H]2O)cc1OC | inactive | 
CC(=O)OC1CC(C)C2(CCC3(CC(=O)OC3O)O2)C2(C)CCCC(C)(C)C12 (stereo unspecified) | inactive | 
Cc1noc(-c2ccc(-c3ccc(CC(=O)O)cc3)cc2)c1NC(=O)O[C@H](C)c1ccccc1Cl | inactive | 
CN1CCN(c2ccc(-c3cccc(CN4CCOCC4)c3)cc2NC(=O)c2c[nH]c(=O)cc2C(F)(F)F)CC1 | inactive | 
COc1cc(N(C)CCN(C)C)c(N)cc1Nc1nccc(-c2cn(C)c3ccccc23)n1 | inactive | 
C=C1/C(=C/C=C2\CCC[C@@]3(C)C2CCC3[C@H](C)/C=C/[C@@H](O)C2CC2)C[C@@H](O)C[C@@H]1O (stereo partly specified) | inactive | 
CC(C)C(C)C(O)C1CC23CC(=O)C4(O)C(=C2CCC3C1C)C=CC1(O)CC(O)CCC14C (stereo unspecified) | inactive | 
O=C(NCC1CCN(Cc2cccc(Cl)c2)CC1)[C@@H]1CCCN(c2ncnc3c2nc2n3CCCC2)C1 | inactive | 
C=CC1(C)CC(O)C(C(=C)C(=O)OC)C(O)C1C(=C)CO (stereo unspecified) | inactive | 
